# Screening data from PubChem BioAssay.
# In the library only some 4.2% were active in any assay of this set; here they are far more common.
# hgDAF12 agonist: agonists of H. glycines DAF-12 nuclear receptor; HEK293 GAL4-hgDAF12 UAS-luciferase reporter, agonist luminescence; normalized to butyrate control; activation, % at 6.8 µM; hit rate 1.8% among 370,000; AID 687014;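 active = activation above a cutoff set at the mean of all screened compounds plus 3 SD, cut at about 10% in these data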;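 also: 0% = DMSO wells and 100% = sodium butyrate wells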
# ssDAF-12 act: activators of S. stercoralis DAF-12 nuclear receptor | HEK293 ssDAF-12/GRIP1 lit1-tk-luc reporter, luminescence; % of 3 µM dafachronic acid response | AID 652126 | hit rate 1% among 370,000 | activation, % at 6.8 µM;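 active = activation above the mean over all tested compounds plus 3 SD, cut at about 0.9% in these data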;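 also: 0% = DMSO-only wells and 100% = 3 µM delta7-dafachronic acid wells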
# esBAF inh: blocks esBAF chromatin remodeling in mouse ES cells. Bmi1-luciferase knock-in reporter, 24 h; 100% = twice the neutral-well signal. reporter increase, % at 12.5 µM. hit rate 2% among 350,000; in the data active = activation above about 40%;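 also: 0% = median of the plate's neutral control wells and 100% = double that signal; a rise in the Bmi1 reporter signal indicates esBAF inhibition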
# DAX1 inh: inhibitors of DAX1 repression of SF-1 activated StAR promoter; hit rate 1.1% among 370,000; HEK293T StAR-luciferase reporter, SF-1/DAX-1 repression relief; inhibition, % at 6.8 µM;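 active = inhibition above the mean over all tested compounds plus 3 SD, cut at about 3.6% in these data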;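 also: 0% = DAX-1 cells with DMSO and 100% = cells lacking DAX-1 with DMSO; higher inhibition means more luminescence from relief of DAX-1 repression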
# Wnt act: activators of Wnt/beta-catenin signaling | Wnt/beta-catenin reporter cell assay, activator, plate reader | activation, % at 9.35 µM | hit rate 1.2% among 300,000; in the data active = activation above about 30%, passing the limit was not always enough;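 also: 0% = neutral control wells and 100% = positive control wells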
# hcDAF12 agonist: activators of H. contortus DAF-12 nuclear receptor. hit rate 1.4% among 370,000. AID 652067. activation, % at 6.8 µM. HEK293 hcDAF-12 lit1-tk-luc reporter, luminescence; 0% DMSO, 100% Δ7-dafachronic acid;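 active = activation above the mean of all tested compounds plus 3 SD, cut at about 5.5% in these data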;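 also: 100% = response to 3 µM Δ7-dafachronic acid high control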
# * = called active by the depositor; . = not tested or not shown.
SMILES,hgDAF12 agonist,ssDAF-12 act,esBAF inh,DAX1 inh,Wnt act,hcDAF12 agonist
O=C(CN1CCN(c2ccccc2O)CC1)NC(=O)NCc1ccco1,-1,-1,.,1,1,-1
CCCNC(=O)c1cc(Cl)c(NC(=O)C2=CSCCO2)cc1OC,5,-1,92*,0,20,1
O=C(NC1CCCCC1)C(c1cccnc1)N(C(=O)c1ccc(Cl)nc1)C1CCCCC1 (stereo unspecified),1,1.7*,-6,-1,-1,-1
CCOC(=O)c1cnc(SC)nc1N,1,-1,2,0,-1,-1
COc1cc(OC)cc(-c2cc3cc4c(cc3cn2)OCO4)c1,.,.,-16,.,.,.
Cc1nc2ccccc2n1CC(O)COc1ccc(Br)cc1 (stereo unspecified),-3,-2,.,-2,-1,-3
C[C@@H]1CN([C@H](C)CO)C(=O)Cc2cc(NC(=O)c3ccncc3)ccc2O[C@H]1CN(C)CC1CCCCC1,.,.,-5,.,.,.
Cc1ccc(NC(=O)CC(=O)c2ccccc2)cc1C,7,0,75*,1,-1,1
COc1ccc2nc(SCC(=O)C(C)(C)C)[nH]c2c1,8,-1,.,0,41*,1
COCCNC(=O)C[C@@H]1CC[C@H]2[C@@H](COc3ccc(NC(=O)C4CCOCC4)cc3C(=O)N2C)O1,.,.,2,.,.,.
Cc1ccccc1N(CC(=O)N/N=C/c1ccc(F)cc1)C(=O)c1ccccc1,0,0.9*,.,0,0,-3
CCCCN(C(=O)c1oc2ccc(OCC)cc2c1C)c1c(N)n(CC(C)C)c(=O)[nH]c1=O,0,-1,3,4.2*,-2,2
COc1cc(CC(=O)O)c([N+](=O)[O-])cc1OC,2,-1,.,0,-2,-1
COc1ccc(-c2cnc3c(c2)C(=O)N([C@@H](C)CO)C[C@@H](C)[C@@H](CN(C)C(=O)NC2CCCC2)O3)cc1,.,.,2,.,.,.
Cc1ccc(S(=O)(=O)N[C@H]2CC[C@@H](CC(=O)N3CCN(c4ccccc4)CC3)O[C@@H]2CO)cc1,.,.,-5,.,.,.
COc1cc(/C=C(\C#N)C(=O)Nc2cccc(C(=O)O)c2)ccc1OCc1ccc(Cl)cc1,8,0,7,0,34*,2
Cc1ccc(-c2noc(CSc3nc(N)cc(N)n3)n2)cc1,3,-1,.,0,.,0
COc1ccc(NC(=O)Cc2csc(NC(=O)Nc3ccccc3OC)n2)cc1,-2,-1,-3,1,-2,-1
COCc1nn2c(N)c(-c3ccccc3)cnc2c1-c1ccccc1,10,-1,50*,1,8,1
O=C(CNC(=O)c1ccc2c(c1)OCCO2)N/N=C/c1ccc(Cl)cc1,1,-1,.,-1,0,0
CC(C)CC#Cc1cnc2c(c1)C(=O)N([C@@H](C)CO)C[C@@H](C)[C@H](CN(C)C(=O)NC1CCCC1)O2,.,.,5,.,.,.
O=C(Oc1ccc(-c2cnc3ccccc3n2)cc1)c1ccc(Br)o1,9,-1,12,1,34*,2
O=C(COc1ccccc1[N+](=O)[O-])Nc1ccc2c(c1)CCC2,10,-1,79*,4.5*,29,2
CSc1nnc2c(n1)[nH]c1c(C)cccc12,2,-1,25,0,.,0
C/C=C/c1ccc2c(c1)O[C@H](CN(C)C)[C@@H](C)CN([C@@H](C)CO)S2(=O)=O,.,.,-3,.,.,.
SMILES,hgDAF12 agonist,ssDAF-12 act,esBAF inh,DAX1 inh,Wnt act,hcDAF12 agonist
O=C(C[C@H]1CC[C@@H](NC(=O)C2CCOCC2)[C@@H](CO)O1)NCc1ccccc1Cl,.,.,1,.,.,.
Cc1nc2ccc(NC(=S)NCc3ccccc3)cc2nc1C,3,-2,41*,-1,-2,-1
O=[N+]([O-])c1cccc(-c2nc(-c3ccncc3)no2)c1,4,0,35,-1,0,-1
CO[C@@H]1CN(C)C(=O)c2ccc(NC(=O)C3CC3)cc2OC[C@@H](C)N(CC2CCOCC2)C[C@@H]1C,.,.,0,.,.,.
Cc1ccc(C2=CSC3=NCCN23)cc1,0,1.9*,-5,0,-3,0
Cc1cc(-c2nnc(CCC(=O)NCc3ccc(F)c(F)c3)o2)no1,3,1.9*,.,0,-1,0
O=C(N[C@H]1CC[C@H](CC(=O)N2CCc3ccccc3C2)O[C@@H]1CO)C1CC1,.,.,4,.,.,.
O=C(NC1CCCCC1)c1cc(-c2cccs2)on1,10,-1,45*,1,37*,0
CC(C)(C)C(=O)Nc1nc2c(s1)CN(Cc1ccccc1)CC2,11*,0,.,2,-2,2
COc1cc(/C=C/C(=O)O)cc(S(=O)(=O)N2CCc3ccccc32)c1OC,1,2.3*,1,-1,-2,2
Cc1c(NC(=O)c2ccc(S(=O)(=O)Nc3ccccc3F)cc2)c(=O)n(-c2ccccc2)n1C,0,-1,-7,0,-3,1
C[C@H]1CN([C@@H](C)CO)C(=O)Cc2cc(NC(=O)C3CCCCC3)ccc2O[C@H]1CN(C)C(=O)Nc1ccc2c(c1)OCO2,.,.,26,.,.,.
COC(=O)c1c(C)[nH]c(C(=O)OCc2ccc(F)cc2)c1C,7,-1,46*,1,.,1
Cc1ccc(-c2nc(N)n(C(=O)c3cccnc3)n2)cc1,3,-1,43*,0,9,0
CCC1CCCCN1CC(=O)c1c(C)[nH]c2cc(C)ccc12 (stereo unspecified),0,-1,-5,0,-1,5.8*
Cc1c(C(=O)Nc2ccc(Cl)cn2)oc2ccccc12,4,1,45*,0,28,4
CN(C)C(=O)C[C@@H]1CC[C@H]2[C@@H](COC[C@H](O)CN2C(=O)C2CCCC2)O1,.,.,-5,.,.,.
COC(=O)c1ccc(C(=O)Nc2ccc(F)cc2)cc1,2,-1,67*,0,28,2
C[C@@H]1CN([C@@H](C)CO)C(=O)c2cccc(NC(=O)Nc3ccc(F)cc3)c2O[C@H]1CN(C)S(=O)(=O)c1cccs1,.,.,0,.,.,.
Cc1onc(-c2c(Cl)cccc2Cl)c1NC(=O)N(C)N,-1,-2,0,0,-1,-1
CCOC(=O)c1ccc2[nH]c3ccccc3c2c1,11*,0,62*,1,0,3
CCCCc1ccc(NC(=S)Nc2cccnc2)cc1,2,0,.,0,1,-3
O=C1OC(c2ccc(Br)cc2)=N/C1=C\N1CCCCC1,5,-1,53*,1,9,0
